Data from PubChem BioAssay AID1159580 (chemical genetic matrix, 2015).
Screen size: about 5,500 compounds; about 2,000 (36%) were called active. Roughly 18% stayed inconclusive and do not appear here. Cut-off read from the data, not from the text of the source: active = normalized growth mostly below about 0.91 (no sharp cut-off); inconclusive = no clear call, values can overlap the other calls; inactive = mostly above about 0.92. The list shows a part of the results.

Test: chemical genetic growth profiling, strain panel (AID 1159580);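 note: tested at 20 µM; growth read once vehicle control cultures reached saturation at 30 °C; 1 = growth at the plate median or of vehicle wells; lower values mean less growth of the strain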
Settings: growth OD

Measured: normalized growth

CC(=O)N[C@@H](CCC(=O)O)C(=O)O
inactive: S. cerevisiae deletion strains, locus YJR075W, strain HOC1, stronger effect = lower value 1 | S. cerevisiae deletion strains, locus YKL009W, strain mrt4, stronger effect = lower value 1.06 | S. cerevisiae deletion strains, locus YKL068W, stronger effect = lower value 0.995 | S. cerevisiae deletion strains, locus YKL085W, strain MDH1 (second series), stronger effect = lower value 1.01 | S. cerevisiae deletion strains, locus YKL085W, strain MDH1, stronger effect = lower value 1.01 | S. cerevisiae deletion strains, locus YKL160W, strain elf1, stronger effect = lower value 1.04 | S. cerevisiae deletion strains, locus YKL190W, strain CNB1, stronger effect = lower value 1.01 | S. cerevisiae deletion strains, locus YKR001C, strain vps1, stronger effect = lower value 1.01 | S. cerevisiae deletion strains, locus YKR026C, strain gcn3, stronger effect = lower value 1.01 | S. cerevisiae deletion strains, locus YKR091W, strain srl3, stronger effect = lower value 1.02 | S. cerevisiae deletion strains, locus YLL001W, strain dnm1, stronger effect = lower value 0.996 | S. cerevisiae deletion strains, locus YLL026W, stronger effect = lower value 1.01 | S. cerevisiae deletion strains, locus YLL041C, strain sdh2, stronger effect = lower value 1.03 | S. cerevisiae deletion strains, locus YLR027C, strain aat2, stronger effect = lower value 1.02 | S. cerevisiae deletion strains, locus YLR039C, strain RIC1, stronger effect = lower value 1.02 | S. cerevisiae deletion strains, locus YLR058C, strain SHM2, stronger effect = lower value 0.999 | S. cerevisiae deletion strains, locus YLR102C, strain apc9, stronger effect = lower value 1.01 | S. cerevisiae deletion strains, locus YLR113W, strain HOG1, stronger effect = lower value 0.999 | S. cerevisiae deletion strains, locus YLR221C, strain rsa3, stronger effect = lower value 1 | S. cerevisiae deletion strains, locus YLR258W, strain gsy2, stronger effect = lower value 1.03 | S. cerevisiae deletion strains, locus YLR262C, strain YPT6 (second series), stronger effect = lower value 1.03 | S. cerevisiae deletion strains, locus YLR262C, strain YPT6, stronger effect = lower value 0.998 | S. cerevisiae deletion strains, locus YLR268W, strain sec22, stronger effect = lower value 1.06 | S. cerevisiae deletion strains, locus YLR320W, strain mms22, stronger effect = lower value 1.01 | S. cerevisiae deletion strains, locus YLR330W, strain CHS5, stronger effect = lower value 1.01 | S. cerevisiae deletion strains, locus YLR342W, strain FKS1 (second series), stronger effect = lower value 1.05 | S. cerevisiae deletion strains, locus YLR342W, strain FKS1, stronger effect = lower value 1.01 | S. cerevisiae deletion strains, locus YLR357W, strain rsc2, stronger effect = lower value 0.997 | S. cerevisiae deletion strains, locus YLR370C, strain arc18, stronger effect = lower value 1.02 | S. cerevisiae deletion strains, locus YLR371W, strain rom2, stronger effect = lower value 1 | S. cerevisiae deletion strains, locus YLR384C, strain iki3, stronger effect = lower value 1.01 | S. cerevisiae deletion strains, locus YLR418C, strain cdc73, stronger effect = lower value 1.01 | S. cerevisiae deletion strains, locus YML016C, strain PPZ1, stronger effect = lower value 1 | S. cerevisiae deletion strains, locus YML032C, strain rad52, stronger effect = lower value 1.03 | S. cerevisiae deletion strains, locus YML120C, strain ndi1, stronger effect = lower value 1.01 | S. cerevisiae deletion strains, locus YML124C, strain tub3, stronger effect = lower value 1.01 | S. cerevisiae deletion strains, locus YMR058W, strain fet3, stronger effect = lower value 1.02 | S. cerevisiae deletion strains, locus YMR078C, strain ctf18, stronger effect = lower value 1.01 | S. cerevisiae deletion strains, locus YMR125W, strain sto1, stronger effect = lower value 1.01 | S. cerevisiae deletion strains, locus YMR129W, stronger effect = lower value 1.01 | S. cerevisiae deletion strains, locus YMR205C, strain PFK2, stronger effect = lower value 1.01 | S. cerevisiae deletion strains, locus YMR223W, strain ubp8, stronger effect = lower value 1 | S. cerevisiae deletion strains, locus YMR231W, strain pep5, stronger effect = lower value 1.02 | S. cerevisiae deletion strains, locus YMR263W, strain SAP30, stronger effect = lower value 1.01 | S. cerevisiae deletion strains, locus YMR307W, strain GAS1, stronger effect = lower value 1.04 | S. cerevisiae deletion strains, locus YNL067W, strain RPL9B, stronger effect = lower value 1.01 | S. cerevisiae deletion strains, locus YNL071W, strain lat1, stronger effect = lower value 1.02 | S. cerevisiae deletion strains, locus YNL153C, strain GIM3, stronger effect = lower value 1.01 | S. cerevisiae deletion strains, locus YNL183C, strain NPR1, stronger effect = lower value 0.907 | S. cerevisiae deletion strains, locus YNL209W, strain ssb2, stronger effect = lower value 1.03 | S. cerevisiae deletion strains, locus YNL233W, strain BNI4, stronger effect = lower value 1.01 | S. cerevisiae deletion strains, locus YNL248C, strain rpa49, stronger effect = lower value 1.02 | S. cerevisiae deletion strains, locus YNL250W, strain rad50, stronger effect = lower value 1 | S. cerevisiae deletion strains, locus YNL271C, strain bni1, stronger effect = lower value 1.02 | S. cerevisiae deletion strains, locus YNL298W, strain CLA4, stronger effect = lower value 1.01 | S. cerevisiae deletion strains, locus YNL307C, strain MCK1, stronger effect = lower value 1.02 | S. cerevisiae deletion strains, locus YNL322C, strain KRE1 (second series), stronger effect = lower value 1.01 | S. cerevisiae deletion strains, locus YNR049C, strain mso1, stronger effect = lower value 1.02 | S. cerevisiae deletion strains, locus YNR052C, strain pop2, stronger effect = lower value 1.02 | S. cerevisiae deletion strains, locus YOL006C, strain TOP1, stronger effect = lower value 1.06 | S. cerevisiae deletion strains, locus YOL012C, strain htz1 0.888 | S. cerevisiae deletion strains, locus YOL147C, strain pex11, stronger effect = lower value 1.01 | S. cerevisiae deletion strains, locus YOR001W, strain rrp6, stronger effect = lower value 0.988 | S. cerevisiae deletion strains, locus YOR061W, strain CKA2, stronger effect = lower value 1.01 | S. cerevisiae deletion strains, locus YOR069W, strain VPS5, stronger effect = lower value 1.01 | S. cerevisiae deletion strains, locus YOR070C, strain gyp1, stronger effect = lower value 1.03 | S. cerevisiae deletion strains, locus YOR080W, strain dia2, stronger effect = lower value 1.04 | S. cerevisiae deletion strains, locus YOR083W, strain WHI5, stronger effect = lower value 1.03 | S. cerevisiae deletion strains, locus YOR106W, strain vam3, stronger effect = lower value 1.03 | S. cerevisiae deletion strains, locus YOR136W, strain idh2, stronger effect = lower value 0.993 | S. cerevisiae deletion strains, locus YOR144C, strain elg1, stronger effect = lower value 1.01 | S. cerevisiae deletion strains, locus YOR184W, strain ser1, stronger effect = lower value 1.02 | S. cerevisiae deletion strains, locus YOR231W, strain MKK1, stronger effect = lower value 0.973 | S. cerevisiae deletion strains, locus YOR265W, strain rbl2, stronger effect = lower value 1.01 | S. cerevisiae deletion strains, locus YOR270C, strain vph1, stronger effect = lower value 1.11 | S. cerevisiae deletion strains, locus YOR290C, strain snf2, stronger effect = lower value 1.05 | S. cerevisiae deletion strains, locus YOR316C, strain cot1, stronger effect = lower value 1 | S. cerevisiae deletion strains, locus YPL051W, strain arl3, stronger effect = lower value 1.03 | S. cerevisiae deletion strains, locus YPL055C, strain LGE1, stronger effect = lower value 0.977 | S. cerevisiae deletion strains, locus YPL078C, strain atp4, stronger effect = lower value 1.03 | S. cerevisiae deletion strains, locus YPL106C, strain sse1, stronger effect = lower value 1.02 | S. cerevisiae deletion strains, locus YPL240C, strain hsp82, stronger effect = lower value 1.03 | S. cerevisiae deletion strains, locus YPL256C, strain CLN2, stronger effect = lower value 0.956 | S. cerevisiae deletion strains, locus YPR119W, strain clb2, stronger effect = lower value 1 | S. cerevisiae deletion strains, locus YPR141C, strain kar3, stronger effect = lower value 1.01 | S. cerevisiae deletion strains, locus YPR163C, strain tif3, stronger effect = lower value 1.01 | S. cerevisiae deletion strains, locus YPR167C, strain met16, stronger effect = lower value 1 | S. cerevisiae deletion strains, strain wtn01, stronger effect = lower value 1.02 | S. cerevisiae strains, strain wild type, stronger effect = lower value 1.01
